Compound activity as filed in PubChem.
NPSR antag: neuropeptide S receptor (human) antagonism, cAMP; CHO-NPSR cells, cAMP TR-FRET, antagonist mode; Q6W5P4; 220,000 compounds, 1% hits; Potency, µM (series often up to 38.3 µM), most hits filed as inhibitors; also: nearly all actives have a fitted effect of over 50% in size
Target sequence (Q6W5P4 whole entry, looked up): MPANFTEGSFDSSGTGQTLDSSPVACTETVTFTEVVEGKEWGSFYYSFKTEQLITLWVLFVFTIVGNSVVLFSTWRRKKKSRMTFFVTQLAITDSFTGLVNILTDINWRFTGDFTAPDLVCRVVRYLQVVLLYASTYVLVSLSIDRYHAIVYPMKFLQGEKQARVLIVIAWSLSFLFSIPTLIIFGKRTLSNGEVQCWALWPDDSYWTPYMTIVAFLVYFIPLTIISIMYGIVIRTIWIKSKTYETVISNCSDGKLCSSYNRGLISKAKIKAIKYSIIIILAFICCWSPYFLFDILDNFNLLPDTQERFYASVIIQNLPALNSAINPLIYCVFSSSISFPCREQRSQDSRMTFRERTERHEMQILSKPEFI
ERK EGF block: EGF-driven ERK pathway inhibition; Potency, µM (titrated, usually from 11.5 µM), most hits filed as inhibitors; 130,000 compounds, 0.41% hits; HEK293-V1b, EGF-stimulated phospho-ERK AlphaScreen; also: nearly all actives have a fitted effect of over 55% in size
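Compounds are titrated over HEK293-V1b cells kept overnight in 1% FBS. After 30 min at 37C, EGF (25 nM final) triggers ERK phosphorylation for 5 min, measured by AlphaScreen in lysates.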
cRaf kinase inh: c-Raf inhibition, ERK pathway follow-up; activity change, negative = inhibition, % at 76.9 µM; 70 tested, under 10 active; AID 1728; c-Raf kinase inhibition, homogeneous biochemical assay; shares compounds with ERK EGF block
MEK1 kinase inh: ERK pathway inhibitors follow-up: human MEK1 kinase inhibition | shares compounds with ERK EGF block | homogeneous MEK kinase activity assay, ERK pathway | Potency, µM (top dose mostly 76.9 µM), actives largely listed as inhibitors | 70 tested, under 10 active | AID 1732
Each line names hits and unclear results; the compound was inactive in the other large screens (follow-up assays come after a bar, where shown); ! = a repeat was not active. The sample as a whole holds a higher share of hits than the screen did. Calls follow the shape of the dose curve; as a rule, active = well fitted curve in the direction sought with a large enough effect; inconclusive = small, poorly fitted or top-dose-only effect, or another doubt; inactive = no such curve, though single readings can be large; an effect the other way counts as inactive or inconclusive.

CC(C)CCn1c(N)c(C(=O)NCc2cccs2)c2nc3ccccc3nc21	none (no result: ERK EGF block)
O=c1[nH]c2ccccc2n1C1CCN(CCCC(c2ccc(F)cc2)c2ccc(F)cc2)CC1	NPSR antag 6.3µM, ERK EGF block 25µM!
CC(C)c1ccc(N2C(=O)NC(=O)/C(=C/c3cnc(-c4ccccc4)nc3)C2=O)cc1	none
Cc1ccc2c(c1)=NC(=O)/C(=C/c1c(O)[nH]c(=O)[nH]c1=O)C=2	none
O[N+]1=CC=CCC1=S.On1ccccc1=S.[Zn]	ERK EGF block 20µM (no result: NPSR antag)
CCOC(=O)C1C(C=C(C)C)C1(C)C (stereo not drawn)	none (no result: NPSR antag)
CCCNC(=O)c1c(N)n(Cc2ccc3c(c2)OCO3)c2nc3ccccc3nc12	none (no result: ERK EGF block)
N#CC(C#N)=NNc1ccc(S(N)(=O)=O)cc1	none
CN1/C(=C\C=Nc2ccccc2)C(C)(C)c2ccccc21	NPSR antag inconclusive
COCCCNC(=O)c1c(NC(=O)c2ccco2)n(Cc2ccccc2)c2nc3ccccc3nc12	NPSR antag 13µM (no result: ERK EGF block)
CC(=O)OCC1=C(C(=O)[O-])N2C(=O)[C@@H](NC(=O)CCC[C@@H](N)C(=O)[O-])[C@H]2SC1.[Zn+2]	none
CN1CCN(c2ccc(S(C)(=O)=O)cc2[N+](=O)[O-])CC1	none
NC(N)=NCCCCCCCCCCN=C(N)N	none (no result: NPSR antag)
C=CCC1(C(C)CCC)C(=O)N=C(S)NC1=O (stereo not drawn)	none (no result: NPSR antag)
CC[C@@H]1CN2CCc3cc(OC)c(OC)cc3[C@@H]2C[C@@H]1C[C@H]1NCCc2cc(OC)c(OC)cc21	none (no result: NPSR antag)
Cc1ccc(N2C(=O)NC(=O)/C(=C\C=C\c3ccco3)C2=O)cc1C	NPSR antag 13µM, ERK EGF block inconclusive
CCN1C[C@]2(COC)CC[C@H](O)[C@@]34[C@@H]5C[C@H]6[C@@H](OC)[C@H]5[C@](O)(C[C@@H]6OC)[C@@](O)([C@@H](OC)[C@H]23)[C@@H]14	none (no result: NPSR antag)
CN1C(=O)/C(=C/C=C/c2ccco2)C(=O)NC1=S	none
Clc1ccc(COC(Cn2ccnc2)c2ccc(Cl)cc2Cl)cc1 (stereo not drawn)	NPSR antag inconclusive, ERK EGF block 28µM
Cc1nn(Cc2ccccc2)c(C)c1C=C1C(=O)NC(=S)NC1=O	NPSR antag inconclusive
CC(C)CNC(=O)c1c(N)n(Cc2ccc3c(c2)OCO3)c2nc3ccccc3nc12	NPSR antag 3.2µM (no result: ERK EGF block)
Cc1c(P(=S)(c2ccccc2)c2ccccc2)[n+]2ccccc2n1C	NPSR antag 1.3µM
CCN(CC)c1ccc(CN2CC=C(c3ccc(F)cc3)CC2)cc1	NPSR antag 10µM (no result: ERK EGF block)
CC(=O)Oc1ccc(Cl)c2cccnc12	none (no result: NPSR antag)
c1ccc(CN2CCC3(CCNCC3)CC2)cc1	none (no result: NPSR antag)
O=c1c2ccccc2nc(-c2ccccc2)n1-n1cccc1	none (no result: ERK EGF block)
COCCCNC(=O)c1c(N)n(Cc2ccco2)c2nc3ccccc3nc12	none
Cc1ncc(CN2CC=C(c3ccccc3)CC2)c(N)n1	none (no result: NPSR antag)
CCCCCCCCCCCCCCC[C@@H](O)[C@@H](N)COP(=O)(O)O	none (no result: NPSR antag)
CC/C=C\C[C@@H](/C=C/C=C\C/C=C\C/C=C\CCCC(=O)O)OO	none (no result: NPSR antag)
CC(C)CNC(=O)c1c(N)n(Cc2ccco2)c2nc3ccccc3nc12	NPSR antag 10µM (no result: ERK EGF block)
NC(=O)c1ccc(OCC(O)CN2CC=C(c3ccc(F)cc3)CC2)cc1 (stereo not drawn)	none
CC1CCN(S(=O)(=O)c2ccc(NN=C(C#N)C#N)cc2)CC1	NPSR antag 10µM (no result: ERK EGF block)
COc1ccc2c(c1)c(CCN1CCOCC1)c(C)n2C(=O)c1cccc(Cl)c1Cl	none (no result: NPSR antag)
Cc1noc(C)c1C(=O)N1CCC[C@@]2(CCN(CC(C)C)C2)C1	none (no result: NPSR antag)
Cc1[nH]cnc1CCN	none (no result: NPSR antag)
O=C1NC(=O)N(Cc2ccccc2)C(=O)/C1=C/c1cnc(-c2ccccc2)nc1	NPSR antag 10µM
CCn1nc(-c2ccccc2)nc2c(=O)n(C)c(=O)nc1-2	NPSR antag 4µM | cRaf kinase inh inconclusive | MEK1 kinase inh 0.63µM
O=c1[nH]c(O)c(/C=C2/C=CC(c3cc(Cl)ccc3Cl)=N2)c(=O)[nH]1	NPSR antag inconclusive, ERK EGF block 28µM
C=C1C/C(=C\C)C(=O)O[C@@H]2CCN3CC=C(COC(=O)[C@@]1(C)O)[C@H]23	none (no result: NPSR antag)
CN(C)c1ncc(/C=C2/C(=O)NC(=S)N(C3CCCCC3)C2=O)cn1	NPSR antag 10µM
CCC1C2CC3C4N(C)c5ccccc5[C@]45CC(C2C5O)N3C1O (stereo partly drawn)	none (no result: NPSR antag)
c1csc(CN2CCC3(CCNCC3)CC2)n1	none (no result: NPSR antag)
CCC(C)N1C(=O)/C(=C\c2cnc(N(C)C)nc2)C(=O)NC1=S (stereo not drawn)	NPSR antag inconclusive
CCN(CC)c1ccc(C=C2C(=O)NC(=S)NC2=O)cc1	NPSR antag inconclusive, ERK EGF block 28µM
COCCNC(=O)c1c(NC(=O)c2ccc(Br)o2)n(Cc2ccccc2)c2nc3ccccc3nc12	none
COc1ccc2c(c1OC)CN1CCc3cc4c(cc3[C@H]1C2)OCO4	none (no result: NPSR antag)
C=C(C)C1Cc2c(ccc3c2OC2COc4cc(OC)c(OC)cc4C2C3=O)O1 (stereo not drawn)	none (no result: NPSR antag)
C[C@@H](Cc1cccc(C(F)(F)F)c1)NCCCc1ccccc1	none (no result: NPSR antag)
CN1/C(=C\C=C\C2=[N+](C)c3ccc4ccccc4c3C2(C)C)C(C)(C)c2ccccc21	NPSR antag 7.9µM (no result: ERK EGF block)
C=CCN1C[C@@H](C)N([C@H](c2ccc(C(=O)N(CC)CC)cc2)c2cccc(OC)c2)C[C@@H]1C	none
O=C1C(=O)c2cccc3cccc1c23	none
c1ccc(N2CCC3(CCNCC3)CC2)cc1	none (no result: NPSR antag)
COc1ccc2c(c[n+](C)c3c4cc5c(cc4ccc23)OCO5)c1OC	NPSR antag inconclusive, ERK EGF block 13µM
O=C1C(=O)c2ccccc2-c2ccccc21	NPSR antag 3.2µM, ERK EGF block inconclusive
Clc1ccc(CS[C@@H](Cn2ccnc2)c2ccc(Cl)cc2Cl)cc1	none (no result: NPSR antag)
COc1ccc(-c2nc3ccccc3c(=O)n2-c2ccc(OC)cc2)cc1	none
CN(CCc1ccc(Cl)c(Cl)c1)[C@H]1CCCC[C@H]1N1CCCC1	none (no result: NPSR antag)
N#Cc1ccc(CN2CC[C@@]3(CCCN(C(=O)Oc4ccccc4)C3)C2)cc1	none (no result: NPSR antag)
CN1[C@H]2CC(=O)C[C@@H]1[C@@H](O)C2	none (no result: NPSR antag)
CC1Oc2cc3c(-c4c(O)cc(O)c5c(O)c6c(cc45)OC(C)C(C)C6=O)c(O)cc(O)c3c(O)c2C(=O)C1C (stereo not drawn)	NPSR antag inconclusive, ERK EGF block 16µM
CCCCCCCCCCCCC/C=C/[C@@H](O)[C@@H](N)COP(=O)([O-])OCC[N+](C)(C)C	none (no result: NPSR antag)
CC(C)OCCCNC(=O)c1c(N)n(Cc2cccs2)c2nc3ccccc3nc12	NPSR antag 10µM (no result: ERK EGF block)
CN1CCCC2(CCN(C(=O)Oc3ccccc3)CC2)C1	none (no result: NPSR antag)
CNc1ccc2oc(C[C@H]3O[C@@]4(CC[C@H]3C)O[C@H]([C@H](C)C(=O)c3ccc[nH]3)[C@H](C)C[C@H]4C)nc2c1C(=O)O	NPSR antag 7.9µM, ERK EGF block 14µM!
CN1CCN(c2ccc([N+](=O)[O-])c3no[n+]([O-])c23)CC1	NPSR antag 10µM, ERK EGF block 10µM
O=C1CC(N2CCC(n3c(=O)[nH]c4ccccc43)CC2)C(=O)N1c1ccc(F)cc1 (stereo not drawn)	none (no result: ERK EGF block)
NC1CC1c1ccccc1 (stereo not drawn)	none
